Screen size: about 300,000 compounds; about 3,300 (1.1%) were called active. Roughly 6% stayed inconclusive and do not appear here. The full list was thinned out, with actives kept by preference. A number with no mark means an inactive call.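 The calls were made as follows: active = more than half of the replicate wells show a fall in the fluorescence ratio signal beyond about 16% (limit read from the data, passing the limit was not always enough); inconclusive = exactly half of the replicate wells pass the set limit; inactive = fewer than half of replicates pass the limit.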

Broadly, the inhibition is the relative decrease from the control value, in per cent.

For this test, the system named is Ran GTPase (GTP-bound) - importin-beta complex. The test can be described thus: inhibitors of RanGTP-importin-beta interaction, primary screen, biochemical, FRET, CFP-Ran, YFP-importin-beta, homogeneous (AID 2216).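 Also: 0% = DMSO wells and 100% = Ran loaded with GDP instead of GTP.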 Conditions: cell-free CFP-Ran/YFP-importin-beta FRET ratio; stronger effect = higher value; concentration not given here.
Regarding `CC(=O)C12CC(C)=C(C)CC1CC1C3CCC4=CC(=O)CCC4(C)C3CCC12C` (centres undefined), the inhibition was 1.03%. Consider `COc1ccc(OC)c(S(=O)(=O)N2CCCC(C(=O)N3CCC(C(N)=O)CC3)C2)c1` (centres undefined), for which the inhibition was 6.32%.

In the case of `Cc1noc(C)c1CSCC(=O)N(CCC(C)C)c1c(N)n(Cc2ccccc2)c(=O)[nH]c1=O`, the inhibition is -1.15%. The same measure for `O=C(NCc1ccncc1)c1ccc(NS(=O)(=O)c2cccc([N+](=O)[O-])c2)cc1`: 3.31%; for `Cc1ccc(NC(=O)COc2coc(CN3CCc4ccccc4C3)cc2=O)cc1Cl`: 1.39%; for `Cc1cc(Nc2ccccc2)n(CCC#N)n1`: 64.2% (active). Regarding `CCCOc1ccc(Cn2ccnc2)cc1[N+](=O)[O-]`, the inhibition was 22.9% (active). Regarding `N#Cc1c(C(F)(F)F)cc(-c2ccc(Cl)cc2)nc1SCC(=O)O`, the inhibition was -1.29%.

`N=c1oc2ccccc2cc1C(=O)N/N=C/c1ccccc1`: the inhibition is 3.47%. Regarding `O=C(NCC1CCCO1)c1cc2c([nH]c3ccccc32)c(-c2ccc(F)cc2)n1` (centres undefined), the inhibition was -5.32%. The same measure for `Cc1cccc(Nc2nc(NCCO)nc(N3CCCC3)n2)c1`: -0.666%.

Regarding `CCc1ccc(NC(=O)N2CCc3ccccc3C2)cc1`, the inhibition was -4.66%.

`CC(=O)c1ccc(S(=O)(=O)NC2CC(=O)N(c3ccc4c(c3)OCCO4)C2)cc1` (centres undefined): the inhibition is -0.763%. In the case of `CCCCn1c(N)c(N(CC(C)C)C(=O)c2ccc(-n3c(C)ccc3C)cc2)c(=O)[nH]c1=O`, the inhibition is 2.98%.

For `COc1cccc(NC(C)=[N+](C)CCNS(=O)(=O)c2ccc(Cl)cc2)c1`, the inhibition is -6.06%. The same measure for `COc1ccc(NC(=O)CSc2nnc(Cc3ccccc3)c(=O)n2N)cc1`: -2%. For `COc1ccccc1C(=O)NC(=O)COC(=O)c1ccco1`, the inhibition was 1.31%. To `CCCn1nc(NS(=O)(=O)c2ccc(F)cc2)c2cc3ccccc3nc21` belongs 4.53%.

`O=C(Nc1ccccc1N1CCCC1)c1ccc(F)c(S(=O)(=O)N2CCOCC2)c1`: the inhibition is 1.55%.

In the case of `CCOc1ccccc1C1C(C(=O)OC)=CN(C)C=C1C(=O)OC`, the inhibition is 118% (active). Regarding `COc1ccc(CNS(=O)(=O)c2cc3c4c(c2)CCN4C(=O)CC3)cc1`, the inhibition is -2.98%. Consider `CNC(C)C#Cc1ccc2sc3cc(OC)c(OC)cc3c(=O)c2c1` (centres undefined), for which the inhibition was 38.7% (active). To `CCCNC(=O)c1c(N)n(-c2ccc(S(N)(=O)=O)cc2)c2nc3ccccc3nc12` belongs 12.3%.

As to `O=C(CCCN=C1NS(=O)(=O)c2ccccc21)OCC(=O)c1ccc(F)c(F)c1`, the inhibition is 3.32%.

Consider `N#CC1=C(N)Oc2cc(O)ccc2C1C1CCCCC1` (centres undefined), for which the inhibition is 140% (active). For the molecule `Cc1c(C(=O)Nc2cccc(Cl)c2)cn2c(nc3ccccc32)c1C#N`, the inhibition is 10.5%. The same measure for `CCCNC(=O)c1onc(CSc2ccc(F)cc2)c1C(=O)NC(C)C`: -1.02%. As to `COc1ccc(/C(O)=C2/C(=O)C(=O)N(CCCN(C)C)C2c2ccccc2)cc1OC` (centres undefined), the inhibition was 3.13%. Regarding `O=C(Nc1ccc2sc3ccccc3c(=O)c2c1)c1ccccc1Cl`, the inhibition was 97.7% (active).

On to `Cc1c(CC(=O)NCCCCCC(=O)O)c(=O)oc2cc3occ(-c4ccccc4)c3cc12`, for which the inhibition was 3.1%. As for `COc1ccc(C(=O)OCC(=O)c2ccc(Cl)s2)c(OC)c1OC`, the inhibition is 0.711%. Turning to `CC(C)(C)c1ccc(C(=O)NCCn2c(N)c(C#N)c3nc4ccccc4nc32)cc1`, the inhibition is 82.8% (active).

For the molecule `O=C(NCc1ccc2c(c1)OCO2)c1c(O)nc2sccn2c1=O`, the inhibition is -0.147%. As to `CN1OC(COC(=O)c2ccc(Cl)cc2)CC1c1ccccc1` (centres undefined), the inhibition was 2.75%.

On to `CC(=O)N[C@H]1[C@H]([C@H](O)[C@H](O)CO)OC(C(=O)O)=C[C@@H]1O`, for which the inhibition is 1.4%. For the molecule `COc1ccc(Nc2nc(NCc3ccco3)nc(N/N=C/c3ccccc3Cl)n2)cc1`, the inhibition is -0.0694%. To `COc1ccccc1-n1ccnc(SCC(=O)NC2CCCCC2)c1=O` belongs -1.18%; to `CC(OC(=O)c1ccc(-n2cnnn2)cc1)C(=O)NCc1ccccc1` (centres undefined), 3.57%. The same measure for `CCN(CC)c1ccc2cc(C(N)=O)/c(=N\NC(=O)c3ccncc3)oc2c1`: 135% (active); for `COc1ccc(Cc2nnc(NC(=O)c3cc(OC)c(OC)c(OC)c3)s2)cc1OC`: 3.23%. The same measure for `CCc1nnc(NS(=O)(=O)c2ccc(NC(=O)c3cccc(OC(F)(F)C(F)F)c3)cc2)s1`: -0.123%.

As to `Cc1sc2ncnc(N3CCC(C(=O)Nc4nc5ccc(Cl)cc5s4)CC3)c2c1C`, the inhibition is 2.82%. The same measure for `Cc1cccn2c(=O)c3cc(C(=O)NCC4CCCO4)c(=N)n(Cc4ccc(F)cc4)c3nc12` (centres undefined): 188% (active). Turning to `Cc1cccn2c(=O)c(/C=C(\C#N)S(=O)(=O)c3ccc(Cl)cc3)c(N3CCC(C(N)=O)CC3)nc12`, the inhibition is 16.6% (active). The same measure for `CCCCCCCNC(=O)C1(CC2CC(c3cccc(Br)c3)=NO2)CCN(C(=O)c2cc(OCC)c(OCC)c(OCC)c2)CC1` (centres undefined): -1.08%; for `COCCn1c(SC(C)C(=O)NC2CC2)nnc1-c1cccc(C)c1` (centres undefined): -0.425%. The same measure for `O=S(=O)(NC1CCCCC1N1CCCCC1)c1ccc(Cl)cc1` (centres undefined): 2.32%.

As to `CCN1CCN(C(c2cccnc2)c2cc(Cl)c3cccnc3c2O)CC1` (centres undefined), the inhibition was 2.34%. The same measure for `Cc1ccc(-n2c(O)c(C=Nc3ccc(S(=O)(=O)Nc4ncccn4)cc3)c3ccccc3c2=O)cc1C`: -1.55%; for `O=C(Nc1nc2c(F)cc(F)cc2s1)C1COc2ccccc2O1` (centres undefined): -1.75%; for `COCc1cc(=O)n2[nH]c(C)c(-c3ccccc3)c2n1`: 1.2%. As to `CCOCCCNC(=O)c1cc2c(=O)n3ccccc3nc2s1`, the inhibition was -3.33%.

With `CC(=O)NCC(=O)N1CCC(n2nccc2NC(=O)CCCc2ccccc2)CC1`, the inhibition is -2.9%. As for `CC(=O)N1CCc2c(sc(NC(=O)CCS(=O)(=O)c3ccc(C)cc3)c2C(N)=O)C1`, the inhibition was 32.8% (active). Take `CC12CCC(=O)N1C(C(=O)NCCN1C(=O)S/C(=C\c3ccccc3F)C1=O)CS2` (centres undefined): the inhibition was 6.01%. Consider `C=CCNC(=S)N1CCc2[nH]c3ccccc3c2C1`, for which the inhibition was 3.44%. As to `c1ccc(C[C@H]2CNCCN2CCC23CC4CC(CC(C4)C2)C3)cc1`, the inhibition is 3.71%. The same measure for `COc1ccc(/C=C(\C#N)C(=O)OCC(=O)N(C)C2CCS(=O)(=O)C2)cc1` (centres undefined): 1.11%; for `CC(=O)c1ccc(S(=O)(=O)N2CCN(c3nc4c(C)c(C)ccc4cc3C#N)CC2)cc1`: 6.35%.

The record behind these values is PubChem BioAssay AID2216 (Broad Institute, 2009).
